In all, about 5,500 compounds went through this assay and about 2,000 (36%) were called active. Another 18% or so got no clear call; they are omitted. No stated cut-off is given here; in the data, active means normalized growth mostly below about 0.91 (no sharp cut-off); inconclusive means no clear call, values can overlap the other calls; inactive means mostly above about 0.92. Some of the results follow.
Test: chemical genetic growth profiling, strain panel (AID 1159580);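 further: tested at 20 µM; growth read once vehicle control cultures reached saturation at 30 °C; 1 = growth at the plate median or of vehicle wells; lower values mean less growth of the strain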
Settings: S. cerevisiae deletion strains, growth OD

Measured: normalized growth

O=C(O)CN(CC(=O)O)Cc1cc2c(-c3ccccc3C(=O)O)c3cc(CN(CC(=O)O)CC(=O)O)c(=O)cc-3oc2cc1O
inactive: locus YAL013W, strain DEP1, active compounds read low 1 | locus YAL021C, strain ccr4, active compounds read low 0.934 | locus YAL030W, strain snc1, active compounds read low 0.962 | locus YBL061C, strain skt5, active compounds read low 0.965 | locus YBR009C, strain hhf1, active compounds read low 0.931 | locus YBR021W, strain FUR4, active compounds read low 0.981 | locus YBR023C, strain chs3, active compounds read low 0.981 | locus YBR171W, strain sec66, active compounds read low 0.965 | locus YBR229C, strain ROT2, active compounds read low 1.01 | locus YBR231C, strain swc5, active compounds read low 0.943 | locus YBR279W, strain paf1, active compounds read low 0.967 | locus YCL011C, strain gbp2, active compounds read low 0.962 | locus YCL016C, strain dcc1, active compounds read low 0.976 | locus YCL029C, strain bik1, active compounds read low 1.02 | locus YCL061C, strain MRC1, active compounds read low 0.937 | locus YCL069W, strain vba3, active compounds read low 0.975 | locus YCR088W, strain abp1, active compounds read low 0.995 | locus YDL005C, strain med2, active compounds read low 0.982 | locus YDL035C, strain GPR1, active compounds read low 0.997 | locus YDL040C, strain nat1, active compounds read low 0.964 | locus YDL074C, strain BRE1, active compounds read low 0.991 | locus YDL101C, strain DUN1, active compounds read low 1.01 | locus YDL134C, strain PPH21, active compounds read low 1.01 | locus YDL185W, strain tfp1, active compounds read low 0.986 | locus YDL192W, strain arf1, active compounds read low 1.02 | locus YDR001C, strain nth1, active compounds read low 0.965 | locus YDR069C, strain doa4, active compounds read low 0.951 | locus YDR101C, strain arx1, active compounds read low 1.01 | locus YDR150W, strain NUM1, active compounds read low 1.02 | locus YDR159W, strain sac3, active compounds read low 0.96 | locus YDR162C, strain NBP2, active compounds read low 0.984 | locus YDR195W, strain ref2 1.04 | locus YDR297W, strain sur2, active compounds read low 0.951 | locus YDR318W, strain mcm21, active compounds read low 1.02 | locus YDR334W, strain swr1, active compounds read low 0.955 | locus YDR335W, strain msn5, active compounds read low 0.932 | locus YDR388W, active compounds read low 1.02 | locus YDR392W, strain spt3, active compounds read low 0.914 | locus YDR502C, strain sam2, active compounds read low 1.02 | locus YEL003W, strain gim4, active compounds read low 0.948 | locus YEL037C, strain rad23, active compounds read low 0.971 | locus YEL061C, strain CIN8 (second series), active compounds read low 0.963 | locus YEL061C, strain CIN8, active compounds read low 1 | locus YER016W, strain bim1, active compounds read low 0.986 | locus YER110C, active compounds read low 1.03 | locus YER111C, strain swi4, active compounds read low 0.934 | locus YER155C, strain BEM2 (second series), active compounds read low 1 | locus YER155C, strain BEM2, active compounds read low 1 | locus YER167W, strain BCK2, active compounds read low 1.02 | locus YFR010W, strain ubp6, active compounds read low 0.992 | locus YGL078C, strain dbp3, active compounds read low 1.02 | locus YGL086W, strain mad1, active compounds read low 1.01 | locus YGL167C, strain pmr1, active compounds read low 0.967 | locus YGL173C, strain kem1, active compounds read low 0.939 | locus YGL227W, strain vid30, active compounds read low 0.977 | locus YGL240W, strain doc1, active compounds read low 0.977 | locus YGL248W, strain PDE1, active compounds read low 1.01 | locus YGL253W, strain hxk2, active compounds read low 0.934 | locus YGR078C, strain PAC10, active compounds read low 0.997 | locus YGR135W, strain pre9, active compounds read low 1 | locus YGR229C, strain SMI1, active compounds read low 0.976 | locus YGR252W, strain gcn5, active compounds read low 1.05 | locus YHR013C, strain ard1, active compounds read low 0.963 | locus YHR030C, strain SLT2, active compounds read low 1 | locus YHR079C, strain IRE1 (second series), active compounds read low 1.02 | locus YHR094C, strain hxt1, active compounds read low 1.01 | locus YHR129C, strain ARP1, active compounds read low 0.997 | locus YHR142W, strain chs7, active compounds read low 0.945 | locus YHR200W, strain rpn10, active compounds read low 1.02 | locus YIL066C, strain RNR3, active compounds read low 0.992 | locus YIL073C, strain SPO22, active compounds read low 1.08 | locus YIL125W, strain kgd1, active compounds read low 1.01 | locus YIR030C, strain dcg1, active compounds read low 1.02 | locus YJL092W, strain hpr5, active compounds read low 0.977 | locus YJL095W, strain BCK1 (second series), active compounds read low 0.961 | locus YJL095W, strain BCK1, active compounds read low 0.976 | locus YJL115W, strain asf1, active compounds read low 0.947 | locus YJL129C, strain trk1, active compounds read low 0.911 | locus YJL134W, strain LCB3, active compounds read low 1.01 | locus YJL154C, strain vps35, active compounds read low 0.984 | locus YJL164C, strain tpk1, active compounds read low 0.929 | locus YJL166W, strain qcr8, active compounds read low 0.969 | locus YJL168C, strain set2, active compounds read low 1.01 | locus YJL187C, strain SWE1 (second series), active compounds read low 0.992 | locus YJL187C, strain SWE1, active compounds read low 0.963
active: locus YAL026C, strain drs2, active compounds read low 0.904 | locus YDR137W, strain rgp1, active compounds read low 0.829 | locus YER015W, strain faa2, active compounds read low 0.897 | locus YHR027C, strain rpn1, active compounds read low 0.874
